# Experiments:
# Experiment in all cases: yeast three-hybrid, YBZ-1, SC-Leu-His + 0.5 mM 3-AT, 4 days
# Settings in all cases: tags: N-Gal4 AD-HA kept; label: inside an RPR1-promoter hybrid RNA with tandem MS2 sites; ssRNA
# PUM1 PUF domain R4-SPL = PUM1 PUF domain R4-SPL (Homo sapiens, UniProt Q14671 828-1176, N971S;H972P;Q975L)
# In short: (§1)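 A centromeric plasmid in strain YBZ-1 co-expressed Pumilio-1 PUF domain libraries, randomized at the three base-contacting residues of each repeat, with matching RNA elements; the strain carries a LexA–MS2 coat fusion and a HIS3 reporter. After four days on SC-Leu (input) or SC-Leu-His + 0.5 mM 3-AT (selection), the repeat regions were PCR-amplified and Illumina-sequenced. The interaction score is the log change in variant frequency from input to selection, using log2 and a pseudocount of 1 where absent.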
# PUM1 PUF domain R3-VCQ = PUM1 PUF domain R3-VCQ (Homo sapiens, UniProt Q14671 828-1176, C935V;R936C)
# In short: as §1
# PUM1 PUF domain R4-AQS = PUM1 PUF domain R4-AQS (Homo sapiens, UniProt Q14671 828-1176, N971A;H972Q;Q975S)
# In short: as §1
# PUM1 PUF domain R4-ALG = PUM1 PUF domain R4-ALG (Homo sapiens, UniProt Q14671 828-1176, N971A;H972L;Q975G)
# In short: as §1
# PUM1 PUF domain R5-VRV = PUM1 PUF domain R5-VRV (Homo sapiens, UniProt Q14671 828-1176, C1007V;Q1011V)
# In short: as §1
# PUM1 PUF domain R6-DWQ = biological target: T1, PUM1 PUF domain R6-DWQ (Homo sapiens, UniProt Q14671 828-1176, N1043D;Y1044W)
# T1 sequence: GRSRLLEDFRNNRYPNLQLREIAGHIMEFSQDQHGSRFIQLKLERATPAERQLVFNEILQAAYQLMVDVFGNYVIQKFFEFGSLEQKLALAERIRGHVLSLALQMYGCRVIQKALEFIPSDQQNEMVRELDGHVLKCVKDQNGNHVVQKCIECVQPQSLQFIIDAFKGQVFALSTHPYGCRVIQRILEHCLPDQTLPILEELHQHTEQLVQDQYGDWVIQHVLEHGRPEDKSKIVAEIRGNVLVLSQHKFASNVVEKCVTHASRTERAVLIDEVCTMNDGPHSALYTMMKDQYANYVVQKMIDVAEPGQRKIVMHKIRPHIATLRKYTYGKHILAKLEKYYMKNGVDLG
# In short: as §1
# PUM1 PUF domain R1-GGR = PUM1 PUF domain R1-GGR (Homo sapiens, UniProt Q14671 828-1176, S863G;R864G;Q867R)
# In short: as §1
# PUM1 PUF domain R1-NFR = PUM1 PUF domain R1-NFR (Homo sapiens, UniProt Q14671 828-1176, S863N;R864F;Q867R)
# In short: as §1
# PUM1 PUF domain R1-KTR = PUM1 PUF domain R1-KTR (Homo sapiens, UniProt Q14671 828-1176, S863K;R864T;Q867R)
# In short: as §1
# PUM1 PUF domain R3-QRR = PUM1 PUF domain R3-QRR (Homo sapiens, UniProt Q14671 828-1176, C935Q;Q939R)
# In short: as §1
# PUM1 PUF domain R5-HQD = PUM1 PUF domain R5-HQD (Homo sapiens, UniProt Q14671 828-1176, C1007H;R1008Q;Q1011D)
# In short: as §1
# PUM1 PUF domain R5-KLM = PUM1 PUF domain R5-KLM (Homo sapiens, UniProt Q14671 828-1176, C1007K;R1008L;Q1011M)
# In short: as §1
# PUM1 PUF domain R5-MKR = PUM1 PUF domain R5-MKR (Homo sapiens, UniProt Q14671 828-1176, C1007M;R1008K;Q1011R)
# In short: as §1
# PUM1 PUF domain R5-PWL = PUM1 PUF domain R5-PWL (Homo sapiens, UniProt Q14671 828-1176, C1007P;R1008W;Q1011L)
# In short: as §1
# PUM1 PUF domain R5-KGI = PUM1 PUF domain R5-KGI (Homo sapiens, UniProt Q14671 828-1176, C1007K;R1008G;Q1011I)
# In short: as §1
# PUM1 PUF domain R5-GQQ = PUM1 PUF domain R5-GQQ (Homo sapiens, UniProt Q14671 828-1176, C1007G;R1008Q)
# In short: as §1
# PUM1 PUF domain R5-EKL = PUM1 PUF domain R5-EKL (Homo sapiens, UniProt Q14671 828-1176, C1007E;R1008K;Q1011L)
# In short: as §1
# PUM1 PUF domain R5-KLM, sequence (Q14671 828-1176 C1007K/R1008L/Q1011M): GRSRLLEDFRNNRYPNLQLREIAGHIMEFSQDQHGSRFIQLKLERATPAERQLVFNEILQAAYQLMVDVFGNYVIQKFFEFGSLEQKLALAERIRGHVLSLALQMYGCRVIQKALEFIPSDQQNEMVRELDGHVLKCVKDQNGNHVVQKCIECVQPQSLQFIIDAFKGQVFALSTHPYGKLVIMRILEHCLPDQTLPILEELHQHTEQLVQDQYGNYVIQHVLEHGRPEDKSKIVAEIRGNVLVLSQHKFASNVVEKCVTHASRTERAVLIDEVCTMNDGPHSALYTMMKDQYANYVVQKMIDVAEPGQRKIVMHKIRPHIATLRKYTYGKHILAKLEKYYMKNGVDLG
# PUM1 PUF domain R4-SPL, sequence (Q14671 828-1176 N971S/H972P/Q975L): as the sequence (Q14671 828-1176 C1007K/R1008L/Q1011M) above, with N144S, H145P, Q148L, K180C, L181R, M184Q counted along it
# PUM1 PUF domain R3-VCQ, sequence (Q14671 828-1176 C935V/R936C): as the sequence (Q14671 828-1176 C1007K/R1008L/Q1011M) above, with C108V, R109C, K180C, L181R, M184Q counted along it
# PUM1 PUF domain R1-GGR, sequence (Q14671 828-1176 S863G/R864G/Q867R): as the sequence (Q14671 828-1176 C1007K/R1008L/Q1011M) above, with S36G, R37G, Q40R, K180C, L181R, M184Q counted along it
# PUM1 PUF domain R4-AQS, sequence (Q14671 828-1176 N971A/H972Q/Q975S): as the sequence (Q14671 828-1176 C1007K/R1008L/Q1011M) above, with N144A, H145Q, Q148S, K180C, L181R, M184Q counted along it
# PUM1 PUF domain R5-HQD, sequence (Q14671 828-1176 C1007H/R1008Q/Q1011D): as the sequence (Q14671 828-1176 C1007K/R1008L/Q1011M) above, with K180H, L181Q, M184D counted along it
# PUM1 PUF domain R5-KGI, sequence (Q14671 828-1176 C1007K/R1008G/Q1011I): as the sequence (Q14671 828-1176 C1007K/R1008L/Q1011M) above, with L181G, M184I counted along it
# PUM1 PUF domain R1-KTR, sequence (Q14671 828-1176 S863K/R864T/Q867R): as the sequence (Q14671 828-1176 C1007K/R1008L/Q1011M) above, with S36K, R37T, Q40R, K180C, L181R, M184Q counted along it
sequence,measurement,setting,value
GGCUAGAACUAGUGGAUCCCCCGGCGCCCGGCGGCUCGAGCCCGGGUAAGUGUAAAUAGUCUGCAUGCCGCCGGGCGCCAUGCCUGCAGGUCGACUCUAGAAAACAUG,binding signal,PUM1 PUF domain R4-SPL,2.38 log2 enrichment (interaction score)
same,binding signal,PUM1 PUF domain R3-VCQ,2.76 log2 enrichment (interaction score)
same,binding signal,PUM1 PUF domain R4-AQS,2.27 log2 enrichment (interaction score)
same,binding signal,PUM1 PUF domain R4-ALG,2.12 log2 enrichment (interaction score)
same,binding signal,PUM1 PUF domain R5-VRV,3.36 log2 enrichment (interaction score)
same,binding signal,PUM1 PUF domain R6-DWQ,2.34 log2 enrichment (interaction score)
GGCUAGAACUAGUGGAUCCCCCGGCGCCCGGCGGCUCGAGCCCGGGUAAGUGUAUAUAGUCUGCAUGCCGCCGGGCGCCAUGCCUGCAGGUCGACUCUAGAAAACAUG,binding signal,PUM1 PUF domain R4-SPL,1.39 log2 enrichment (interaction score)
GGCUAGAACUAGUGGAUCCCCCGGCGCCCGGCGGCUCGAGCCCGGGUAAGUGUAAAUCGUCUGCAUGCCGCCGGGCGCCAUGCCUGCAGGUCGACUCUAGAAAACAUG,binding signal,PUM1 PUF domain R1-GGR,3.41 log2 enrichment (interaction score)
same,binding signal,PUM1 PUF domain R1-NFR,6.39 log2 enrichment (interaction score)
GGCUAGAACUAGUGGAUCCCCCGGCGCCCGGCGGCUCGAGCCCGGGUAAGUGUAAAUUGUCUGCAUGCCGCCGGGCGCCAUGCCUGCAGGUCGACUCUAGAAAACAUG,binding signal,PUM1 PUF domain R1-GGR,1.86 log2 enrichment (interaction score)
same,binding signal,PUM1 PUF domain R1-KTR,4.86 log2 enrichment (interaction score)
GGCUAGAACUAGUGGAUCCCCCGGCGCCCGGCGGCUCGAGCCCGGGUAAGUGUAAUUAGUCUGCAUGCCGCCGGGCGCCAUGCCUGCAGGUCGACUCUAGAAAACAUG,binding signal,PUM1 PUF domain R3-VCQ,0.32 log2 enrichment (interaction score)
same,binding signal,PUM1 PUF domain R3-QRR,4.3 log2 enrichment (interaction score)
GGCUAGAACUAGUGGAUCCCCCGGCGCCCGGCGGCUCGAGCCCGGGUAAGUGUUAAUAGUCUGCAUGCCGCCGGGCGCCAUGCCUGCAGGUCGACUCUAGAAAACAUG,binding signal,PUM1 PUF domain R5-HQD,3.03 log2 enrichment (interaction score)
same,binding signal,PUM1 PUF domain R5-KLM,0.44 log2 enrichment (interaction score)
same,binding signal,PUM1 PUF domain R5-MKR,1.52 log2 enrichment (interaction score)
same,binding signal,PUM1 PUF domain R5-PWL,3.31 log2 enrichment (interaction score)
GGCUAGAACUAGUGGAUCCCCCGGCGCCCGGCGGCUCGAGCCCGGGUAAGUGUCAAUAGUCUGCAUGCCGCCGGGCGCCAUGCCUGCAGGUCGACUCUAGAAAACAUG,binding signal,PUM1 PUF domain R5-KLM,2.69 log2 enrichment (interaction score)
same,binding signal,PUM1 PUF domain R5-KGI,3.97 log2 enrichment (interaction score)
same,binding signal,PUM1 PUF domain R5-MKR,2.84 log2 enrichment (interaction score)
same,binding signal,PUM1 PUF domain R5-GQQ,4.12 log2 enrichment (interaction score)
same,binding signal,PUM1 PUF domain R5-EKL,2.47 log2 enrichment (interaction score)

# From article PMC8384837, “Expanding the binding specificity for RNA recognition by a PUF domain”
